# According to ChEMBL document CHEMBL3433997, “St. Jude Leishmania screening dataset” (2016):
# Tests used:
# Type in all cases: functional
# [1] = molecular target: Solute carrier family 2, facilitated glucose transporter member 1 (Homo sapiens) (UniProt P11166); assay: ST_JUDE_LEISH: Cytotoxicity at 2uM final concentration against transgenic Leishmania Mexicana promastigotes LmGLUT1 that are glucose transport deficient and complemented with the human glucose transporter GLUT1. Activity is measured by DNA content using SYBR green in vitro
# Chain of Solute carrier family 2, facilitated glucose transporter member 1 (Homo sapiens) (P11166 whole entry): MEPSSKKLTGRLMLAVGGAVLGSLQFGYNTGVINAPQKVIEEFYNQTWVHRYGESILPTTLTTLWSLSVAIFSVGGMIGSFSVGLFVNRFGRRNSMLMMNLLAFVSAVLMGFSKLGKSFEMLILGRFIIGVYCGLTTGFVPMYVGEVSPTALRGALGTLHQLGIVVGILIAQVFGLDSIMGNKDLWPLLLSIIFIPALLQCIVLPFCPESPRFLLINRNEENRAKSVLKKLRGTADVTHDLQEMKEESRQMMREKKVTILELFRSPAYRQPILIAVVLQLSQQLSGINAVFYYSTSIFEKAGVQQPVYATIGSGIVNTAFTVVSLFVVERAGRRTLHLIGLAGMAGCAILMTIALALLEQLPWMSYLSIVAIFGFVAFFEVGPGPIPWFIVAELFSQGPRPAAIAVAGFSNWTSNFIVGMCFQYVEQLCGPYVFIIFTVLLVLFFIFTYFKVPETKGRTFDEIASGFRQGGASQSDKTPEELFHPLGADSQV
# [2] = molecular target: Hexose transporter 1 (Plasmodium falciparum) (UniProt O97467); assay: ST_JUDE_LEISH: Cytotoxicity at 2uM final concentration against transgenic Leishmania Mexicana promastigotes LmPfHT that are glucose transport deficient and complemented with the Plasmodium falciparum hexose transporter. Activity is measured by DNA content using SYBR green in vitro
# [3] = molecular target: Glucose transporter (Leishmania mexicana) (UniProt O61059); assay: ST_JUDE_LEISH: Cytotoxicity at 2uM final concentration against transgenic Leishmania Mexicana promastigotes LmGT2 that are glucose transport deficient and complemented with the L. Mexicana glucose transporter 2. Activity is measured by DNA content using SYBR green in vitro
SMILES,inhibition [1] [%],inhibition [2] [%],inhibition [3] [%]
N#Cc1cccc(C(=O)Nc2cccc(-c3ccc(CN4CCCC4)cc3)c2)c1,1.56,2.56,2.89
O=C(/C=C/c1ccc(Cl)cc1)NCCCCCN1CCCN(C(=O)Nc2ccc(F)c(Cl)c2)CC1,5.5,3.92,4.64
COc1ccc(N2CCN(CCCCNC(=O)c3ccc(NC(=O)c4ccc(Cl)cc4)cc3)CC2)c(OC)c1,9.13,8.66,8.5
NC(=O)c1cccc(Nc2nccc(Nc3ccc(Oc4cccc(Cl)c4)c(Cl)c3)n2)c1,10.6,9.87,7.71
COc1ccc(Nc2nccc(NCCNC(=O)Nc3cc(C)ccc3C)n2)cc1,11.1,9.29,1.38
N#Cc1ccc(OCCN(Cc2ccccc2C(F)(F)F)c2ccc(C#N)c(C(F)(F)F)c2)cc1,10.1,9.42,8.53
O=C(Cn1cnc2c(nnn2Cc2ccccc2F)c1=O)Nc1ccc2c(c1)OCCO2,1.31,0.66,-0.43
CCc1cc(OC)ccc1C1CCN(CCCCNC(=O)c2ccc(NC(=O)c3ccc(Cl)cc3)cc2)CC1,3.47,5.73,-1.82
CO[C@H](C)[C@H](NC(=O)[C@H](CC(C)C)[C@H](CCC(F)(F)F)N(O)C=O)C(=O)Nc1nccs1,4.95,4.95,3.68
Cc1noc(C)c1-c1cccc(CNCc2ccc(-c3cccc(-c4nc5cc(F)ccc5[nH]4)c3)cc2)c1,11.3,10.1,10.8
Cc1cc(N(C)C)nc(Nc2ccc(NC(=O)c3ccc(F)cc3)cc2)n1,5.57,8.06,3.85
CCCCCCSc1nnc(COc2cccc3ccccc23)n1-c1ccc(OC)cc1,11,12.1,10.3
CC(=NNC(=N)N)C(=O)Nc1ccc(Cl)c(Cl)c1,1.75,1.53,2.25
c1cc(-c2ccc(CN3CCN(c4ccncc4)CC3)cc2)cc(-c2nc3ccccc3[nH]2)c1,1.81,3.51,2.1
O=C(Nc1cccc(-c2nn3ccccc3c2-c2ccnc(Nc3ccccc3)n2)c1)c1cc(F)ccc1F,4.48,2.05,-2.21
CCn1c(-c2nonc2N)nc2cnc(Oc3cccc(NC(=O)c4ccc(OCCN5CCCC5)cc4)c3)cc21,7.41,9.98,7.84

SMILES,inhibition [1] [%],inhibition [2] [%],inhibition [3] [%]
Cc1cccc2nc(-c3ccc(-c4ccc(CN5CCN(CC6CCCN(C)C6)CC5)cc4)s3)[nH]c12 (stereo unspecified),8.45,21.1,8.04
CO/C(=C\C=C\c1cc2cc(Cl)c(Cl)cc2[nH]1)C(=O)NCCCN1CCN(Cc2ccccc2)CC1,2.32,0.91,2.11
CCc1sc(-c2cc(Cl)ccc2OC)nc1C(=O)NCCN1CCCCC1,4.48,4.06,4.96
Cc1ccc(OCCCON2C(=N)N=C(N)NC2(C)C)cc1C,2.79,2.67,1.46
CCn1cnc2c(N3CCCC3=O)cc(C(=O)N[C@@H](Cc3ccccc3)[C@H](O)CNC3CCCCC3)cc21,2,1.91,2.63
CC12CCC(=O)N1C(C(=O)Nc1cccc(C(=O)Nc3cccc(C(F)(F)F)c3)c1)CS2 (stereo unspecified),5.52,6.47,6.41
Cc1cccc(CNc2nc(C)cc(N[C@@H](Cc3ccccc3)C(=O)NCc3cccc(F)c3)n2)c1,6.42,6.57,2.83
COc1cc(N)c(Cl)cc1C(=O)NCC1CCN(c2nc(C)cc(C)n2)CC1,1.37,0.61,-0.76
CC(C)C1C(O)=C(c2ccc3ccccc3c2)C(=O)N1Cc1cccc(F)c1 (stereo unspecified),6.97,7.53,8.55
CCNc1cc(C(=O)N[C@@H](Cc2ccc(Cl)cc2)[C@H](O)CNC2CCCCC2)cc(N2CCCCS2(=O)=O)c1,0.89,1.36,1.39
O=C(N[C@@H](Cc1ccccc1)[C@H](O)CNCCC(F)(F)F)c1cccc(CCC2CC2)c1,0.82,1.82,2.39
O=C(Nc1cccc(-c2cccc(-c3nc4cc(F)ccc4[nH]3)c2)c1)Nc1ccc2c(c1)OCO2,1.84,4.87,-1.13
CCCCc1ccc(-c2nc(NC(=O)Nc3[nH]c(-c4ccccc4)nc3C(=O)OCC)c(C(=O)OCC)[nH]2)cc1,3.65,0.82,-0.95
Cc1nc(C)c(-c2ccc(C(F)(F)F)cc2)c(O)c1Br,2.72,1.79,0.77
COC(=O)c1cccc(CNCc2ccc(-c3ccc(-c4nc5cc(F)ccc5[nH]4)s3)cc2)c1,2.57,0.36,1.42
O=C(Cn1c(CCc2cccc(F)c2F)nc(=O)c2cccnc21)N(Cc1ccc(-c2ccc(C(F)(F)F)cc2)cc1)C1CCN(C2CCSCC2)CC1,3.24,4.36,0.42
